# Source: PubChem BioAssay
# Mtb bLac sens – beta-lactam sensitization of Mtb H37Rv, H37Rv; M. tuberculosis H37Rv growth with meropenem, percent inhibition; inhibition, % at 25 µM; 0.27% of 330,000 active; call rule not given here;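 further: growth measured after seven days incubation then overnight dye step; 0% = bacteria only wells and 100% = bacteria with antibiotic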
# FBA Mtb inh – Mtb FBA enzyme inhibitors, primary screen, biochemical, fluorescence, strain H37Rv | 2.3% of 360,000 active | purified M. tuberculosis FBA, fluorescence read-out | AID 588726, 2011 | inhibition, % at 1 µM; in the data active means inhibition above about 27%;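 further: 0% = vehicle and 100% = reference inhibitor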
# CCHF vOTU inh – CCHFV vOTU protease inhibitors, primary screen, biochemical, Pep-AMC substrate, fluorescence | 0.55% of 370,000 active | AID 651958, 2012 | inhibition, % at 11.5 µM; further: 0% = vehicle wells with enzyme and 100% = no enzyme wells
# RecA intein inh – Mtb RecA intein splicing inhibitors, primary screen, biochemical, fluorescence, HTS; Protein RecA (Mycobacterium tuberculosis (strain ATCC 25618 / H37Rv)), P9WHJ3; cell-free RecA intein splicing; inhibition, % (no concentration beside the values); 0.75% of 290,000 active; AID 2221, 2009; in the data active means inhibition above about 30%;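 further: 0% = vehicle wells and 100% = reference inhibitor control wells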
# Target sequence (P9WHJ3 whole entry, looked up): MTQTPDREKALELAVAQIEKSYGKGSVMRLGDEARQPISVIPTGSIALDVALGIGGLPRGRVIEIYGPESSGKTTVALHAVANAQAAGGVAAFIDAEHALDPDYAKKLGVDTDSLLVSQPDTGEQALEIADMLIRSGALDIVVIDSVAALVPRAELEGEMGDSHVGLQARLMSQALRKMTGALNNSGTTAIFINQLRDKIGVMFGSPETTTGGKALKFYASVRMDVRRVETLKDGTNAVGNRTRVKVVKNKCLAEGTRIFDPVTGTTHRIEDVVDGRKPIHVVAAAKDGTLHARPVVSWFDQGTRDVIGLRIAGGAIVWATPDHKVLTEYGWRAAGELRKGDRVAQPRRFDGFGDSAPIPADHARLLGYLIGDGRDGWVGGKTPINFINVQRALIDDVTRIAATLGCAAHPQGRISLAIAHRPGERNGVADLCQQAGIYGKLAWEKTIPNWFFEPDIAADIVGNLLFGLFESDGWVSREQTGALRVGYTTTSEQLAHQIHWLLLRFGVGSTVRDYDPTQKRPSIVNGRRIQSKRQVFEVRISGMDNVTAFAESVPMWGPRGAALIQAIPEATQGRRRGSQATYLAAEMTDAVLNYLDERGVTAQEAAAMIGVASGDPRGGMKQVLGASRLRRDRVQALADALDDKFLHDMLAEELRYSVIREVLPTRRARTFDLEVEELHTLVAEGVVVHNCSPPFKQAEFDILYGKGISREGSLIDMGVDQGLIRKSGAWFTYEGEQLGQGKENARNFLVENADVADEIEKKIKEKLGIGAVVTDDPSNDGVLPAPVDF
# GDH-TPI counter – GDH-TPI coupling enzyme inhibitors, primary screen, artefact control for M. tuberculosis FBA inhibitor project, biochemical, absorbance, full deck. GDH-TPI coupled enzyme counterscreen, NADH absorbance. 1.2% of 360,000 active. AID 588335, 2011. inhibition, % at 4.8 µM;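 further: 0% = DMSO wells and 100% = wells lacking the enzyme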
# The depositor's hits bear a star; · = no result given. The list is not random: actives were taken first. Their share in the collection is about 4.2%. Unless noted, no stated cut-off is given here; in the data, active means inhibition above about 30%; inactive means the rest.
SMILES,Mtb bLac sens,FBA Mtb inh,CCHF vOTU inh,RecA intein inh,GDH-TPI counter
N#Cc1c(NC(=O)c2ccc(-c3ccccc3[N+](=O)[O-])o2)sc2c1CCCC2,-1.6,-10.2,24.6,2.7,32.0*
Cc1ccc(NC(=S)/C(=C(\[O-])c2ccc(F)cc2)[n+]2ccccc2)cc1,1.8,2.3,-0.1,30.3*,-0.6
COC(=O)[C@]12C[C@H](CC(=O)N3CCN(C(=O)C4CC4)CC3)C(=O)N(Cc3ccco3)C1=C[C@H](C(C)(C)C)O[C@@H]2C,·,·,15.2,·,·
NC(=O)C1CCN(C(=O)c2ccc3nc(-c4ccccc4)c(-c4ccccc4)nc3c2)CC1,3.1,65.9*,-72.5,0.0,24.1
O=S(=O)(c1ccccc1)N1N=C(c2ccccc2)CC1c1ccco1 (configuration not stated),-2.8,·,·,11.8,·
COc1ccc(NC(=O)c2cccc(N3C(=O)C4C5C=CC(C5)C4C3=O)c2)cc1Cl (configuration not stated),63.5,-1.2,14.9,93.5*,14.7
Nc1ccc(C(=O)N/N=C/c2c[nH]c3ccccc23)cc1,2.3,-0.5,2.9,0.3,40.8*
COC(=O)[C@]12C[C@H](CC(=O)N3CCN(C(=O)C4CC4)CC3)C(=O)N(Cc3ccc(Cl)cc3Cl)C1=C[C@H](COCc1ccccc1)O[C@@H]2C,·,·,6.1,·,·
CC(=O)/C(=N/Nc1ccccc1)Sc1nnc(CCc2ccccc2)n1-c1ccccc1,4.7,2.9,21.4,2.7,31.7*
O=C(CNS(=O)(=O)c1cccs1)N1CCN(c2ccccn2)CC1,1.2,87.2*,6.4,-1.4,7.5
O=C(CC1CCCC1)N[C@@H](Cc1cccnc1)C(=O)N1CCC[C@H]1C(=O)NCCc1ccccc1Cl,·,·,-2.5,·,·
COc1cccc(Nc2ccccc2C(=O)O)c1,-1.3,-2.0,-3.8,6.6,6.8
Cc1nc2cc(C(=O)O)ccc2s1,5.5,-3.2,-3.3,-1.3,7.7
COc1cc(C(=O)NCc2ccc(C(=O)NCC(OC)OC)cc2)cc(OC)c1OC,2.0,-1.1,3.6,0.8,-1.2
CCC(=O)NCC[C@@H]1CCc2ccc3c(c21)CCO3,·,·,-7.7,·,·
O=C(Cn1c(-c2cncs2)nc2ccccc21)NCc1cccs1,·,·,2.4,·,·
CCOc1cc(C2C(C#N)=C(N)Oc3n[nH]c(CC)c32)ccc1OCCN1CCOCC1 (configuration not stated),-3.5,3.6,6.1,50.3*,1.9
CCOc1ccccc1Nc1ncnc2ccc(Br)cc12,17.5,2.1,7.7,-0.2,6.7
CCOC(=O)c1ccc(S(=O)(=O)Nc2ccc(N3CCOCC3)cc2)cc1,6.2,2.2,-14.8,-2.8,4.2
O=C(NCC1CCN(C(=O)C(=O)c2cccs2)CC1)c1ccc2c(c1)CCO2,·,·,-1.5,·,·
COC(=O)c1cc(-c2ccc(Br)cc2)c2c(=O)n(C)c(=O)n(C)c2n1,-6.6,3.6,19.5,0.8,14.7
CCCCCCn1c(N)c(C(=O)NCCN2CCOCC2)c2nc3ccccc3nc21,87.1,49.8*,-36.0,-384.7,-0.9
CCOC(=O)CSCC(=O)N1N=C(c2cccs2)CC1c1ccc(F)cc1 (configuration not stated),72.8,4.8,13.3,32.4*,11.8
Cn1c(=N)c(S(=O)(=O)c2ccc(F)cc2)cc2c(=O)n3ccccc3nc21,-5.1,10.1,27.8,-302.6,-5.2
Cc1cc(NC(=O)Cc2cn(Cc3ccccc3)c3ccccc23)ccc1Oc1cccnc1,·,·,13.5,·,·
SMILES,Mtb bLac sens,FBA Mtb inh,CCHF vOTU inh,RecA intein inh,GDH-TPI counter
Oc1[nH]c2ccccc2c1C=NCC1CCCO1 (configuration not stated),17.0,-1.6,12.8,2.7,35.1*
Cc1cc(/C=C(\C#N)C(=O)O)c(C)n1-c1ccc(Br)cc1,-2.8,-0.2,16.3,-16.3,32.4*
COc1ccc2[nH]c3nc(SCC(=O)NNC(=O)c4ccc(OC)c(OC)c4)nnc3c2c1,3.8,-0.4,-4.6,-0.2,41.2*
CC(CNC(=O)CCn1ccc2cc(S(=O)(=O)N3CCCC3)ccc21)c1ccccc1 (configuration not stated),-4.0,0.3,6.9,4.6,-5.5
O=C(NC1CCCCN(Cc2ccc(Cl)cc2)C1=O)c1cc(-c2ccccc2)no1 (configuration not stated),·,·,3.0,·,·
O=C(COCc1ccccc1)NC1CCCCN(Cc2cccc(Cl)c2)C1=O (configuration not stated),·,·,-4.7,·,·
CCN(CC(=O)NCc1ccc(F)cc1)C(=O)C(C)Oc1cccc(Cl)c1 (configuration not stated),3.6,-0.2,-11.7,·,3.2
